Measurements taken from paper PMC11006913.

Tests used:
Assay in all cases: PBM; 200 nM protein, PBS
Details in all cases: dsDNA, one strand shown
[1] = biological target: HOXD13 (Homo sapiens, UniProt P35453 263-343, T313R)
[2] = biological target: HOXD13 (Homo sapiens, UniProt P35453 263-343)
[3] = biological target: HOXD13 (Homo sapiens, UniProt P35453 263-343, T313A)
HOXD13 (Homo sapiens, UniProt P35453 263-343, T313A), sequence (P35453 263-343 T313A): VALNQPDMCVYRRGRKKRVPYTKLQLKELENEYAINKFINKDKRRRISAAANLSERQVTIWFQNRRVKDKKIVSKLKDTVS

HOXD13 (Homo sapiens, UniProt P35453 263-343), sequence (P35453 263-343): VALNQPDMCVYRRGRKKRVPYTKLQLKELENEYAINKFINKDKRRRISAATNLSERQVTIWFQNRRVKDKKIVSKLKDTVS
HOXD13 (Homo sapiens, UniProt P35453 263-343, T313R), sequence (P35453 263-343 T313R): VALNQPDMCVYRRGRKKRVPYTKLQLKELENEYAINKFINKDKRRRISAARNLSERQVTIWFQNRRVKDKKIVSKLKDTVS

| Sequence | binding signal [1] | binding signal [2] | binding signal [3] |
| --- | --- | --- | --- |
| GGCCCGAA | 9.5 upbm affinity estimate (log intensity, higher = more binding, comparable within an allelic series) | 9.42 upbm affinity estimate (log intensity, higher = more binding, comparable within an allelic series) | 9.59 upbm affinity estimate (log intensity, higher = more binding, comparable within an allelic series) |
| AGGAGGGG | 9.43 upbm affinity estimate (log intensity, higher = more binding, comparable within an allelic series) | 9.61 upbm affinity estimate (log intensity, higher = more binding, comparable within an allelic series) | 9.63 upbm affinity estimate (log intensity, higher = more binding, comparable within an allelic series) |
| TTGTAAAA | 10.7 upbm affinity estimate (log intensity, higher = more binding, comparable within an allelic series) | 11.8 upbm affinity estimate (log intensity, higher = more binding, comparable within an allelic series) | 11.6 upbm affinity estimate (log intensity, higher = more binding, comparable within an allelic series) |
| GGAGCAAC | 9.51 upbm affinity estimate (log intensity, higher = more binding, comparable within an allelic series) | 9.53 upbm affinity estimate (log intensity, higher = more binding, comparable within an allelic series) | 9.56 upbm affinity estimate (log intensity, higher = more binding, comparable within an allelic series) |
| CCAGTCCG | 9.56 upbm affinity estimate (log intensity, higher = more binding, comparable within an allelic series) | 9.53 upbm affinity estimate (log intensity, higher = more binding, comparable within an allelic series) | 9.68 upbm affinity estimate (log intensity, higher = more binding, comparable within an allelic series) |
| GCACCGGA | 9.55 upbm affinity estimate (log intensity, higher = more binding, comparable within an allelic series) | 9.43 upbm affinity estimate (log intensity, higher = more binding, comparable within an allelic series) | 9.61 upbm affinity estimate (log intensity, higher = more binding, comparable within an allelic series) |
| CGCACAGC | 9.44 upbm affinity estimate (log intensity, higher = more binding, comparable within an allelic series) | 9.48 upbm affinity estimate (log intensity, higher = more binding, comparable within an allelic series) | 9.53 upbm affinity estimate (log intensity, higher = more binding, comparable within an allelic series) |
| ATAGCAAT | 10.2 upbm affinity estimate (log intensity, higher = more binding, comparable within an allelic series) | 10.7 upbm affinity estimate (log intensity, higher = more binding, comparable within an allelic series) | – |
| CATCGGGC | 9.55 upbm affinity estimate (log intensity, higher = more binding, comparable within an allelic series) | 9.52 upbm affinity estimate (log intensity, higher = more binding, comparable within an allelic series) | 9.62 upbm affinity estimate (log intensity, higher = more binding, comparable within an allelic series) |
| AAGGGGGG | 9 upbm affinity estimate (log intensity, higher = more binding, comparable within an allelic series) | 9.33 upbm affinity estimate (log intensity, higher = more binding, comparable within an allelic series) | 9.26 upbm affinity estimate (log intensity, higher = more binding, comparable within an allelic series) |
| ATTTACAA | 10.7 upbm affinity estimate (log intensity, higher = more binding, comparable within an allelic series) | 11.8 upbm affinity estimate (log intensity, higher = more binding, comparable within an allelic series) | 11.6 upbm affinity estimate (log intensity, higher = more binding, comparable within an allelic series) |
| GGCCCACC | 9.47 upbm affinity estimate (log intensity, higher = more binding, comparable within an allelic series) | 9.38 upbm affinity estimate (log intensity, higher = more binding, comparable within an allelic series) | 9.5 upbm affinity estimate (log intensity, higher = more binding, comparable within an allelic series) |
| CCGGCCGC | 9.39 upbm affinity estimate (log intensity, higher = more binding, comparable within an allelic series) | 9.4 upbm affinity estimate (log intensity, higher = more binding, comparable within an allelic series) | 9.32 upbm affinity estimate (log intensity, higher = more binding, comparable within an allelic series) |
| CTTGTAAA | 10.9 upbm affinity estimate (log intensity, higher = more binding, comparable within an allelic series) | 12.3 upbm affinity estimate (log intensity, higher = more binding, comparable within an allelic series) | 11.9 upbm affinity estimate (log intensity, higher = more binding, comparable within an allelic series) |
| CTAGTAAA | 10.8 upbm affinity estimate (log intensity, higher = more binding, comparable within an allelic series) | 11.9 upbm affinity estimate (log intensity, higher = more binding, comparable within an allelic series) | 11.8 upbm affinity estimate (log intensity, higher = more binding, comparable within an allelic series) |
| GCCGGTGA | 9.57 upbm affinity estimate (log intensity, higher = more binding, comparable within an allelic series) | 9.7 upbm affinity estimate (log intensity, higher = more binding, comparable within an allelic series) | 9.88 upbm affinity estimate (log intensity, higher = more binding, comparable within an allelic series) |
| GCTGCGCA | 9.55 upbm affinity estimate (log intensity, higher = more binding, comparable within an allelic series) | 9.53 upbm affinity estimate (log intensity, higher = more binding, comparable within an allelic series) | 9.77 upbm affinity estimate (log intensity, higher = more binding, comparable within an allelic series) |
| GGGCCGGA | 9.43 upbm affinity estimate (log intensity, higher = more binding, comparable within an allelic series) | 9.41 upbm affinity estimate (log intensity, higher = more binding, comparable within an allelic series) | 9.47 upbm affinity estimate (log intensity, higher = more binding, comparable within an allelic series) |
| CGCAGCCC | 9.49 upbm affinity estimate (log intensity, higher = more binding, comparable within an allelic series) | 9.55 upbm affinity estimate (log intensity, higher = more binding, comparable within an allelic series) | 9.57 upbm affinity estimate (log intensity, higher = more binding, comparable within an allelic series) |
| GAAGGCCC | 9.62 upbm affinity estimate (log intensity, higher = more binding, comparable within an allelic series) | 9.68 upbm affinity estimate (log intensity, higher = more binding, comparable within an allelic series) | 9.79 upbm affinity estimate (log intensity, higher = more binding, comparable within an allelic series) |
| CAATAATC | 10.2 upbm affinity estimate (log intensity, higher = more binding, comparable within an allelic series) | 11.2 upbm affinity estimate (log intensity, higher = more binding, comparable within an allelic series) | 11.1 upbm affinity estimate (log intensity, higher = more binding, comparable within an allelic series) |
| CGCCGCCC | 9.48 upbm affinity estimate (log intensity, higher = more binding, comparable within an allelic series) | 9.53 upbm affinity estimate (log intensity, higher = more binding, comparable within an allelic series) | 9.6 upbm affinity estimate (log intensity, higher = more binding, comparable within an allelic series) |
| AGCCGGCC | 9.49 upbm affinity estimate (log intensity, higher = more binding, comparable within an allelic series) | 9.41 upbm affinity estimate (log intensity, higher = more binding, comparable within an allelic series) | 9.49 upbm affinity estimate (log intensity, higher = more binding, comparable within an allelic series) |
| CCAGTAAA | 10.4 upbm affinity estimate (log intensity, higher = more binding, comparable within an allelic series) | 11.5 upbm affinity estimate (log intensity, higher = more binding, comparable within an allelic series) | 11.2 upbm affinity estimate (log intensity, higher = more binding, comparable within an allelic series) |
| CATCGGGG | 9.56 upbm affinity estimate (log intensity, higher = more binding, comparable within an allelic series) | 9.66 upbm affinity estimate (log intensity, higher = more binding, comparable within an allelic series) | 9.72 upbm affinity estimate (log intensity, higher = more binding, comparable within an allelic series) |
| CGCGATGC | 9.5 upbm affinity estimate (log intensity, higher = more binding, comparable within an allelic series) | 9.5 upbm affinity estimate (log intensity, higher = more binding, comparable within an allelic series) | 9.65 upbm affinity estimate (log intensity, higher = more binding, comparable within an allelic series) |
| CAGCGGGG | 9.37 upbm affinity estimate (log intensity, higher = more binding, comparable within an allelic series) | 9.58 upbm affinity estimate (log intensity, higher = more binding, comparable within an allelic series) | 9.58 upbm affinity estimate (log intensity, higher = more binding, comparable within an allelic series) |
| CAGTGGGG | 9.47 upbm affinity estimate (log intensity, higher = more binding, comparable within an allelic series) | 9.55 upbm affinity estimate (log intensity, higher = more binding, comparable within an allelic series) | 9.72 upbm affinity estimate (log intensity, higher = more binding, comparable within an allelic series) |
